# According to PMC4552634, “A New Set of Chemical Starting Points with Plasmodium falciparum Transmission-Blocking Potential for Antimalarial Drug Discovery” (PLoS ONE, 2015):
# The whole screen tested about 13,000 compounds, of which about 3,200 (25%) showed an effect of 50% or more. This is one part of the list.
# Test system: P. falciparum stage V gametocytes
# Set-up: BacTiter-Glo ATP luminescence viability of purified stage V gametocytes in 384-well plates, per cent inhibition versus DMSO
# Conditions: 48 h, 5 µM; inhibitor
row,SMILES,% Inhibition [%]
1,c1ccc(CN2CCN(c3cc(-c4cncc(-c5ccccc5)c4)nc(-c4ccccc4)n3)CC2)cc1 [TCMDC-125589],-13.47
2,CC1(C)N=C(N)N=C(N)N1OCCCNC(=O)c1ccc([N+](=O)[O-])cc1 [TCMDC-131666],6.997
3,Nc1ncc(OC2CCCCC2)c(N)n1 [TCMDC-137916],86.08
4,Cc1cccc2[nH]c(-c3cccc(-c4cccc(NC(=O)Cc5cnc[nH]5)c4)c3)nc12 [TCMDC-136950],-8.646
5,CC(C)(C)OC(=O)NCc1ccc(Nc2nnc(-c3cccc(C(=O)NCCC(c4ccccc4)c4ccccc4)c3)o2)cc1 [TCMDC-134989],99.36
6,O=C(/C=C/c1ccc(Cl)c(Cl)c1)NCCCCCN1CCC(NS(=O)(=O)c2cc(Cl)cc(Cl)c2)CC1 [TCMDC-135905],1.117
7,CC(C)CCNC(=O)c1cnc2c(O)cccc2c1Nc1cccc(NC(=O)c2ccc(F)cc2)c1.O=C(O)C(F)(F)F [TCMDC-139606],111.5
8,COc1cccc(CNC[C@@H](O)[C@H](Cc2ccccc2)NC(=O)c2cc(N3CCCC3=O)c3[nH]cc(C(C)C)c3c2)c1 [TCMDC-132584],-12.1
9,CCCCc1cc(NCc2ccncc2)nc(Nc2ccccc2)n1 [TCMDC-133995],8.477
10,CCOC(=O)c1c(C)n(-c2ccccc2)c2ccc(O)cc12 [TCMDC-125483],-27.27
11,Cc1nc2nc(N)nc(N)c2c(C)c1Cc1ccc(O)cc1 [TCMDC-137637],-12.62
12,c1cc2nc(CCCCCc3nc4ccc(C5=N[C@@H]6CCCC[C@@H]6N5)cc4[nH]3)[nH]c2cc1C1=N[C@@H]2CCCC[C@@H]2N1 [TCMDC-137237],-19.86
13,CCN(CCCN1CCCCC1)c1cc(C)nc(Nc2cc(Cl)cc(Cl)c2)n1 [TCMDC-132455],8.984
14,CS(=O)(=O)Nc1ccc2[nH]cc(C3CC4CCC(C3)N4CC3CCC(NC(=O)/C=C/c4ccc(Cl)c(Cl)c4)CC3)c2c1 (stereo not drawn) [TCMDC-139807],14.27
15,C=CCc1cccc(CN2CCC(c3cc(=O)[nH]c(-c4ccccn4)n3)CC2)c1O [TCMDC-124851],46.78
16,COc1ccc(-c2nc(NC(=O)COc3ccc(C(C)=O)cc3)sc2C)cc1 [TCMDC-125108],2.358
17,CC(=O)NC1=NC(C)(C)N(OCCCOc2ccc(Cl)c(Cl)c2)C(NC(C)=O)=N1 [TCMDC-131742],2.376
18,CN(C)CCCOc1c(C(C)(C)C)cc(-c2cc(C(C)(C)C)c(OCCCN(C)C)c(C(C)(C)C)c2)cc1C(C)(C)C [TCMDC-131822],59.94
19,CCN(c1cc(C)nc(Nc2ccc(Cl)cc2)n1)[C@H]1CCN(Cc2ccccc2)C1 [TCMDC-132205],-28.73
20,CC(C)(C)c1ccc(NC(=O)c2cccc(CN3CCCN(Cc4cccc(O)c4)CC3)c2)cc1 [TCMDC-135983],-11.1
21,COc1ccc(NC(=O)Nc2ccc(-c3ccc(-c4nc5ccccc5[nH]4)cc3)cc2)cc1 [TCMDC-133248],-24.62

row,SMILES,% Inhibition [%]
1,Cc1cc(NCCCN2CCCC2=O)n2c(nc3ccccc32)c1C#N [TCMDC-124485],-25.7
2,CCc1ccc(N2C(N)=NC(N)=NC2(C)C)cc1 [TCMDC-137714],18.99
3,Cc1cc(C(=O)Nc2ccc(-c3nc4ccccc4[nH]3)cc2)ccc1[N+](=O)[O-] [TCMDC-123604],62.44
4,COc1cc(C(=O)N2COCC(CCCN3CCC(N4CCCC4)CC3)(c3ccc(Cl)c(Cl)c3)C2)cc(OC)c1OC (centres unmarked) [TCMDC-141758],14.16
5,CC12CCC(=O)N1C(C(=O)Nc1cccc(C(=O)Nc3cccc(C(F)(F)F)c3)c1)CS2 (stereo not drawn) [TCMDC-125019],77
6,CC(C)CNCc1ccc(-c2ccc(CN(C(=O)Nc3ccccc3)C3CCN(Cc4ccccc4)CC3)cc2)cc1 [TCMDC-140598],108.5
7,CC(Cc1ccc(Oc2ccc(Cl)cc2)cc1)NCC(O)c1cccc(Cl)c1 (centres unmarked) [TCMDC-131511],4.056
8,COc1cc2sc(=NC(=O)c3cccc([N+](=O)[O-])c3)n(C)c2cc1OC [TCMDC-123526],16.54
9,CC(C)(C)c1ccc(CNC(=O)c2cc(CNC3CCC(N)CC3)ccc2O)cc1 (centres unmarked) [TCMDC-140776],87.73
10,CC(=O)Nc1ccc(C(=O)Nc2ccc(-c3cccc(-c4nc5ccc(F)cc5[nH]4)c3)cc2)cn1 [TCMDC-136822],-42.62
11,Cc1c(NCCCNCc2cc(Cl)cc(Cl)c2Cl)[nH]c2ccccc2c1=O [TCMDC-139498],-59.03
12,COc1ccc2c(=O)ccn(CCN3CCC(NCc4ccc5c(n4)NC(=O)CS5)CC3)c2c1 [TCMDC-141809],-63.52
13,CCOc1ccc(Nc2nc(N)c3ccccc3n2)cc1.Cl [TCMDC-123748],31.55
14,CCCCCCOc1ccc(C(=O)NCCCC2CCCN(CCCCCNC(=O)C=Cc3ccc(Cl)c(Cl)c3)C2)cc1 (stereo not drawn) [TCMDC-139581],50.48
15,CN1CCN(c2cc(NC(=O)c3ccc(-c4ccc(C#N)cc4)cc3)ccc2Cl)CC1 [TCMDC-138670],-41.42
16,CN1CCC(Oc2cc(NC(=O)Nc3ccc(-c4ccncc4)c(C(F)(F)F)c3)ccc2Cl)CC1 [TCMDC-139223],-12.77
17,CCOc1ccccc1CNc1nccc(NCCc2cn(C)c3ccccc23)n1 [TCMDC-135123],47.81
18,CCCCCCCOc1ccc(NC(=O)Nc2ccc(Cn3ncc(N4CCCNCC4)c(Cl)c3=O)cc2)cc1 [TCMDC-133318],42.33
19,CC(C)Nc1nc(NCCc2cnc[nH]2)nc(NCc2cccc3ccccc23)n1 [TCMDC-139736],1.941
20,CC(C)C(=O)Nc1c(F)cc(F)cc1CCc1ccc(O)cc1 [TCMDC-137532],15.35
21,COc1ccc(CN(C)CCCCc2ccc(NC(=O)COc3cccc4sc5ccccc5c(=O)c34)cc2)cc1OC [TCMDC-131960],103.7

row,SMILES,% Inhibition [%]
1,CCCN=CNc1cc(-c2csc(N=C(N)N)n2)cc([N+](=O)[O-])c1 [TCMDC-137246],-47.16
2,COc1cccc(-c2cc3c(NCc4ccncc4)nccc3s2)c1 [TCMDC-135200],-6.172
3,CN(Cc1ccc(-c2ccc(C(F)(F)F)cc2)cc1)C(=O)Cn1c(CCc2cccc(F)c2F)cc(=O)c2ccc(OCC3CCCN3C)cc21 (centres unmarked) [TCMDC-141405],117.2
4,CN(CCCCNC(=O)c1cc2ccccc2[nH]1)C1CC2(CCN(C(=O)OC(C)(C)C)CC2)c2ccccc21 (stereo not drawn) [TCMDC-132884],36.87
5,c1cc(-c2ccc(CN3CCCCC3)cc2)cc(-c2nc3ccccc3[nH]2)c1 [TCMDC-133917],-5.733
6,C[C@H]1CN(Cc2cccc(-c3cc(CNC(=O)c4cccc(CN5CCN(C/C=C/c6ccccc6)CC5)c4)ccc3F)c2)CCN1 [TCMDC-136208],114.8
7,CC(=O)c1cccc(NC(=O)NC2CCN(CCCCCNC(=O)/C=C/c3ccc(Cl)c(Cl)c3)CC2)c1 [TCMDC-135716],-43.54
8,Cc1ccccc1Oc1nc2ccccc2nc1SCC(=O)NC(C)C [TCMDC-124733],-10.37
9,Cc1nc2nc(N)nc(N)c2c(C)c1Cc1cccc(F)c1 [TCMDC-137652],-9.941
10,NC1=NC(c2ccccc2)(c2ccccc2)C(=O)N1CC=Cc1ccccc1 [TCMDC-136505],-58.42
11,Cc1cc(N(C)C)nc(Nc2ccc(NC(=O)c3ccc(F)cc3)cc2)n1 [TCMDC-124723],5.364
12,COc1ccc(CN=C(N)Nc2nc(-c3ccc(OCCCn4ccnc4)cc3)cs2)cc1 [TCMDC-138934],9.829
13,CC(C)N1CCC(NC(=O)N2CCCN(c3ncnc4cc(-c5ccc(Cl)cc5)sc34)CC2)CC1 [TCMDC-134390],-12.69
14,CCCC(C)Nc1nc(C)cc(N[C@@H](Cc2ccccc2)C(=O)Nc2ccc(OC)cc2)n1 (some centres unmarked) [TCMDC-134881],-19.42
15,O=C(c1cc(C(=O)NC2CCCCC2)c(=O)n(C2CCCCC2)c1)c1cc(F)ccc1O [TCMDC-124525],20.48
16,CCC(=O)Nc1ccc(C(O)CN2CCC3(C=Cc4ccccc4O3)CC2)cc1 (centres unmarked) [TCMDC-124852],40
17,CN(C)CCOc1cc(NC(=O)Nc2ccc(-c3ccccc3)cc2Cl)ccc1I [TCMDC-139140],-41.53
18,Cc1cc(N)c2cc(NC(=O)c3cccc4ccccc34)ccc2n1 [TCMDC-139378],63.27
19,O=C1C(c2ccccc2)=C(Nc2cccc(OC(F)(F)C(F)F)c2)c2ccccc21 [TCMDC-125498],65.78
20,O=C(N[C@@H](Cc1ccccc1)[C@H](O)CNCCC(F)(F)F)c1cccc(OCC2CC2)c1 [TCMDC-136610],48.68
